Laboratory results: paper PMC4552634, “A New Set of Chemical Starting Points with Plasmodium falciparum Transmission-Blocking Potential for Antimalarial Drug Discovery” (PLoS ONE, 2015)
Where two headings read alike, the source gives them in different places. Hit rate of the full screen: of about 13,000 compounds, about 3,200 (25%) showed an effect of 50% or more. The list shows a part of the results.

System: P. falciparum stage V gametocytes
Design: BacTiter-Glo ATP luminescence viability of purified stage V gametocytes in 384-well plates, per cent inhibition versus DMSO
Conditions: 48 h, 5 µM, inhibitor

Row | SMILES | % Inhibition (% Inhibition) [%] | % Inhibition [%]
1 | COc1ccc(Nc2nc(N/N=C/c3ccc(-c4ccc([N+](=O)[O-])cc4)o3)nc(Nc3ccccc3)n2)cc1 [TCMDC-124187] |  | 17.9
2 | CCN(CC)CCN(Cc1ccc(-c2ccc(C(F)(F)F)cc2)cc1)C(=O)Cn1c(CCc2ccc(F)cc2)nc(=O)c2ccccc21 [TCMDC-140943] |  | 79.23
3 | C=CCc1cc(SC)ccc1Oc1ccc(N)cc1 [TCMDC-137690] |  | -96.62
4 | O=C(NCCc1ccccc1)N(Cc1ccc(-c2cccc(CN3CCNCC3)c2)cc1)C1CCN(Cc2ccccc2)CC1 [TCMDC-139635] |  | 105.4
5 | Cl.OCCNc1nc(Nc2ccc(Cl)cc2)nc2ccccc12 [TCMDC-125389] |  | 1.912
6 | OC1CCN(c2cc(-c3ccccn3)nc(-c3ccccn3)n2)CC1 [TCMDC-123786] |  | 41.56
7 | O=C(/C=C/c1ccc(Cl)c(Cl)c1)NC1CCC(CN2CCC(c3c[nH]c4cc(C(F)(F)F)ccc34)CC2)CC1 (centres unmarked) [TCMDC-139868] | 4.839 | 
8 | Cc1ccc(Nc2nc(N/N=C/c3ccccc3[N+](=O)[O-])nc(Nc3ccc([N+](=O)[O-])cc3)n2)cc1C [TCMDC-124207] |  | 32.01
9 | COc1ccc(-c2ccc(S(=O)(=O)Nc3cc4c(cc3OC(C)C)CCN(C)CC4)cc2)cc1 [TCMDC-141487] |  | 10.97
10 | O=C(/C=C/c1ccc(Cl)c(Cl)c1)NC1CCC(CN2CCC(c3c[nH]c4cc(C(F)(F)F)ccc34)CC2)CC1 (centres unmarked) [TCMDC-139869] | 50.13 | 
11 | O=C(/C=C/c1ccc(Cl)cc1)NC1CCC(CN2CCC(c3c[nH]c4ccccc34)CC2)CC1 (centres unmarked) [TCMDC-139716] | 101.2 | 
12 | CC(=O)Nc1ccc2[nH]cc(C3CCN(CC4CCC(NC(=O)/C=C/c5ccc(Cl)c(Cl)c5)CC4)CC3)c2c1 (centres unmarked) [TCMDC-139852] | 29.73 | 
13 | Cc1cc(N[C@@H](CC(C)C)C(=O)NCCOc2ccccc2)nc(NCCc2ccccc2)n1 [TCMDC-134871] |  | 94.75
14 | CCCCCCNC(=O)C1Cc2c([nH]c3ccc(Br)cc23)C2(CCN(CCc3ccccc3)CC2)N1 (centres unmarked) [TCMDC-141182] |  | -10.63
15 | COc1ccc(S(=O)(=O)NCCCC2CCN(CCCCCNC(=O)C=Cc3ccc(Cl)c(Cl)c3)CC2)cc1 [TCMDC-139587] |  | 105.9
16 | Oc1ccc2ccccc2c1CNC1CCCCCC1 [TCMDC-137607] |  | 9.064
17 | CC(C)CCN1CCCN(Cc2ccc(C(=O)Nc3ccc(Cl)cc3)cc2)CC1 [TCMDC-136413] |  | 0.3374
18 | Cc1ccc2[nH]cc(C3CCN(CC4CCC(NC(=O)/C=C/c5ccc(Cl)c(Cl)c5)CC4)CC3)c2c1 (centres unmarked) [TCMDC-139630] | -23.48 | 
19 | O=C(NC1CCCCN(Cc2ccccc2O)C1)c1ccc(-c2ccccc2)cc1 (stereo not drawn) [TCMDC-141746] |  | 61.29
20 | COC(=O)c1cccc(CNCc2cccc(-c3ccc(-c4nc5cccc(C)c5[nH]4)s3)c2)c1.O=C(O)C(F)(F)F [TCMDC-132956] |  | -38.48
21 | CC(C)C[C@H](NC(=O)c1ccc(F)cc1)C(=O)N[C@H](/C=N/NC(=O)c1ccccc1)CCc1ccccc1 [TCMDC-135680] |  | -1.54

Row | SMILES | % Inhibition (% Inhibition) [%] | % Inhibition [%]
22 | COc1cccc(Nc2nc(NCCO)c3ccccc3n2)c1.Cl [TCMDC-124573] |  | 23.38
23 | CNC(=O)Cc1ccc(C(=O)Nc2cccc(-c3ccc(-c4nc5cccc(C)c5[nH]4)s3)c2)cc1 [TCMDC-137076] |  | -37.06
24 | CC1CN(Cc2ccc(-c3ccc(-c4nc5ccc(F)cc5[nH]4)s3)cc2)CC(C)O1 (stereo not drawn) [TCMDC-133819] |  | 9.471
25 | CNCCNCc1ccc(-c2ccc(-c3nc4c(C)cccc4[nH]3)cc2)cc1 [TCMDC-132837] |  | 80.14
26 | O=C(C=Cc1ccc(F)c(Br)c1)NC1CCC(CN2CCC(c3c[nH]c4ccccc34)CC2)CC1 (centres unmarked) [TCMDC-139919] | -60.64 | 
27 | Cc1ccc2[nH]cc(C3CCN(CC4CCC(NC(=O)/C=C/c5ccc(Cl)c(Cl)c5)CC4)CC3)c2c1 (centres unmarked) [TCMDC-139629] | 74.07 | 
28 | CC(=O)Nc1ccc2[nH]cc(C3CCN(CC4CCC(NC(=O)/C=C/c5ccc(Cl)c(Cl)c5)CC4)CC3)c2c1 (centres unmarked) [TCMDC-139851] | 9.174 | 
29 | O=C(/C=C/c1ccc(Cl)cc1)NC1CCC(CN2CCC(c3c[nH]c4ccccc34)CC2)CC1 (centres unmarked) [TCMDC-139701] | 108.5 | 
30 | CC(C)CNCc1cccc(-c2cccc(CNCCCN3CCN(C)CC3)c2)c1 [TCMDC-140483] |  | 101.9
31 | Cc1cc2cc(NC(=O)Nc3ccnc4ccccc34)ccc2n1C [TCMDC-139291] |  | -17.26
32 | NC(=O)c1ccc2[nH]cc(C3CCN(CC4CCC(NC(=O)/C=C/c5ccc(Cl)c(Cl)c5)CC4)CC3)c2c1 (centres unmarked) [TCMDC-139886] | 70.38 | 
33 | CSc1sc(NC(=O)Nc2cccc(C(F)(F)F)c2)cc1C#N [TCMDC-123772] |  | -46.48
34 | O=C(/C=C/c1ccc([N+](=O)[O-])cc1)NC1CCC(CN2CCC(c3c[nH]c4ccccc34)CC2)CC1 (centres unmarked) [TCMDC-139934] | 72.83 | 
35 | O=C(NCC1CCN(CCN2CCc3ccc4c(c3C2)OCO4)CC1)c1ccc(-c2ccc(C(F)(F)F)cc2)cc1 [TCMDC-138834] |  | -19.42
36 | O=C(Nc1ccc(F)cc1F)NC1CCN(CCCCCNC(=O)C2CC2c2ccc(Cl)c(Cl)c2)CC1 (centres unmarked) [TCMDC-136253] |  | -52.54
37 | Cc1[nH]c(C)c(-c2ccc(Oc3ccc([S+](C)[O-])cc3)cc2)c(=O)c1Br (centres unmarked) [TCMDC-137400] |  | 34.54
38 | COc1cc(NCC(CN)Cc2ccc3c(c2)OCO3)nc2ccccc12.Cl (centres unmarked) [TCMDC-140387] |  | 69.08
39 | CC(C)N1CCN(C(CN2CCN(CCCOc3ccc4nonc4c3)CC2)c2ccc(F)cc2)CC1 (centres unmarked) [TCMDC-135500] |  | 92.96
40 | Fc1cccc(C=NNc2ccnc3ccccc23)c1 [TCMDC-142058] |  | -35.92
41 | CC(C)(C)c1ccc(CN2CCC(NC(=O)c3ccc(-c4ccccc4F)s3)CC2)cc1 [TCMDC-134349] |  | 3.235
42 | O=C(/C=C/c1ccc([N+](=O)[O-])cc1)NC1CCC(CN2CCC(c3c[nH]c4ccccc34)CC2)CC1 (centres unmarked) [TCMDC-139950] | 23.65 | 

Row | SMILES | % Inhibition (% Inhibition) [%] | % Inhibition [%]
43 | CCCCCC(C)C(C)c1cc(O)c2c(c1)OC(C)(C)CC2c1cc[n+]([O-])cc1 (centres unmarked) [TCMDC-131347] |  | 15.63
44 | Cc1[nH]nc2ccc(-c3cc(OC[C@@H](N)Cc4ccccc4)cnc3-c3ccccc3OCc3cccc(F)c3)cc12 [TCMDC-136224] |  | -9.479
45 | Cc1cc(N[C@@H](Cc2ccccc2)C(=O)NCCc2ccccc2)nc(NCC2CCCCC2)n1 [TCMDC-134934] |  | -20.83
46 | CN(C)CCNC(=O)c1ccc(-c2ccc3c(Nc4ccccc4)c(C(N)=O)cnc3c2)cc1 [TCMDC-138672] |  | 14.13
47 | COc1ccc(C2CC(c3cccs3)=NN2C(=O)c2ccccc2)cc1OC (centres unmarked) [TCMDC-123755] |  | -49.1
48 | CCOc1cc(CC)ccc1C1CCN(CCN2CCC(NC(=O)c3ccc(-c4ccc(C(C)=O)cc4)cc3)CC2)CC1 [TCMDC-138882] |  | -11.21
49 | CC(O)C1CCCCN1C(=O)c1cccc(-c2ccc(-c3nc4cc(C(F)(F)F)ccc4[nH]3)cc2)c1 (centres unmarked) [TCMDC-132334] |  | -28.97
50 | CN1CC[C@@H](Oc2cc(Nc3nc(-c4ccc(C#N)cc4)cs3)ccc2Cl)C1 [TCMDC-136291] |  | 12.39
51 | CCN1CCC(N(Cc2ccc(-c3ccc(C(F)(F)F)cc3)cc2)C(=O)CCCCn2c(CCc3cccc(F)c3F)nc(=O)c3ccccc32)CC1 [TCMDC-141321] |  | 85.03
52 | CC(Nc1ncc(-c2ccsc2)c(-c2nccs2)n1)c1ccc2c(c1)OCCO2 (stereo not drawn) [TCMDC-125367] |  | -15.14
53 | O=C(C=Cc1ccc(F)c(Br)c1)NC1CCC(CN2CCC(c3c[nH]c4ccccc34)CC2)CC1 (centres unmarked) [TCMDC-139908] | 99.67 | 
54 | c1ccc(CNc2cc(-c3ccccn3)nc(-c3ccccn3)n2)cc1 [TCMDC-125421] |  | -1.689
55 | Oc1ccc(Nc2nc(NCc3ccco3)c3ccccc3n2)cc1 [TCMDC-124015] |  | -74.78
56 | Cc1[nH]c(C)c(-c2ccc(/C=C/c3ccccn3)cc2)c(=O)c1Cl [TCMDC-135787] |  | 58.19
57 | COc1cccc2cc(C(=O)N[C@@H](CC(C)C)C(=O)N[C@H](/C=N/NC(=O)N3CCN(C)CC3)CCc3ccccc3)oc12 [TCMDC-136052] |  | 37.67
58 | N#Cc1c(Cl)cccc1Oc1ccc(S(=O)(=O)NC2CCC(CN3CCC(c4c[nH]c5ccccc45)CC3)CC2)cc1 (centres unmarked) [TCMDC-140167] | 10.9 | 
59 | NC(=O)c1ccc2[nH]cc(C3CCN(CC4CCC(NC(=O)/C=C/c5ccc(Cl)c(Cl)c5)CC4)CC3)c2c1 (centres unmarked) [TCMDC-139885] | 5.306 | 
60 | Oc1ccc(CN2CCN(CCOC(c3ccccc3)c3ccccc3)CC2)cc1Cl [TCMDC-135690] |  | -0.9629
61 | O=C(/C=C/c1ccc(Cl)c(Cl)c1)NCCCCCN1[C@@H]2CC[C@H]1CC(c1c[nH]c3ccc(O)cc13)C2 (some centres unmarked) [TCMDC-139295] | 11.46 | 
62 | O=C(Nc1ccc(C(F)(F)F)cc1)c1cccc(S(=O)(=O)NC2CCN(Cc3ccccc3)C2)c1 (centres unmarked) [TCMDC-132484] |  | -13.38
